# Assay results from PubChem BioAssay (NCATS).
# Several values for one entry are separate records, joined by “and”; a condition that tells them apart may be missing. Identical values can stand only once. Results filed as inconclusive are left out. Activity calls are given as the source filed them. Unless noted, no rule for the calls is given here.
# Columns and labels:
# [1] = qHTS profiling for inhibitors of Plasmodium falciparum (DD2) proliferation (AID 743323); details: lower = more inhibition; at 28.7 µM (top of the series)
# Procedure, shortened: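 Parasite DNA quantified by SYBR Green fluorescence (ex 485, em 535 nm) after saponin/Triton lysis and overnight dark incubation. Cultures: 0.3% parasitemia, 2.5% hematocrit, 72 h, 37 C; data scaled between DMSO and 0.29 uM artemisinin.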
# [2] = qHTS profiling for inhibitors of Plasmodium falciparum (HB3) proliferation (AID 743324; active = well fitted curve in the direction sought with a large enough effect; an effect the other way counts as inactive or inconclusive;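 also: 100% = DMSO vehicle wells and 0% = artemisinin-treated control wells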); details: Plasmodium falciparum HB3 blood-stage proliferation; at 28.7 µM (top of the series)
# Procedure, shortened: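 SYBR Green fluorescence (485 ex/535 em) of lysed cultures, incubated overnight at room temperature in the dark, quantifies parasite DNA. Infected erythrocytes at 0.3% parasitemia and 2.5% hematocrit were exposed 72 h; values normalized to DMSO and 0.29 uM artemisinin controls.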
# [3] = qHTS profiling of the MIPE4 collection as inhibitors of Plasmodium falciparum (3D7) proliferation (AID 743344);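 also: scaled between DMSO vehicle wells and 0.29 µM artemisinin as full inhibition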; details: P. falciparum 3D7 in erythrocytes, SYBR Green DNA fluorescence, 72 h; at 28.5 µM (top of the series) unless noted
# Procedure, shortened: (§1)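 Parasite DNA was quantified by SYBR Green I fluorescence (ex 485, em 535 nm) after overnight lysis in saponin/Triton buffer at room temperature. Cultures at 0.3% parasitemia and 2.5% hematocrit were first exposed to compound for 72 h at 37 C; signals were normalised to artemisinin (0.29 uM) and vehicle wells.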
# [4] = qHTS profiling of the MIPE4 collection as inhibitors of Plasmodium falciparum (DD2) proliferation (AID 743345); details: P. falciparum Dd2 in erythrocytes, SYBR Green DNA, 72 h; at 28.5 µM (top of the series) unless noted
# Procedure, shortened: as §1
# [5] = qHTS profiling of the MIPE4 collection as inhibitors of Plasmodium falciparum (DD2) proliferation (Rep 2) (AID 743346); details: P. falciparum Dd2 in erythrocytes, SYBR Green DNA, 72 h; at 28.5 µM (top of the series) unless noted
# Procedure, shortened: as §1
# [6] = qHTS profiling of the MIPE4 collection as inhibitors of Plasmodium falciparum (HB3) proliferation (AID 743347);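 also: plate controls were DMSO vehicle wells for no effect and artemisinin wells for full effect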; details: P. falciparum HB3 in erythrocytes, SYBR Green DNA, 72 h; at 28.5 µM (top of the series) unless noted
# Procedure, shortened: as §1
# [7] = High-throughput drug toxicity screening in the BPDCN cell line Gen2.2 (AID 1224824); details: Gen2.2 BPDCN cells; at 45.8 µM (top of the series) unless noted;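 also: cells exposed to compounds for 48 h before reading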
# Procedure, shortened: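 Gen2.2 cells (500/well) in phenol red-free RPMI with 10% FBS were exposed to compounds for 48 h at 37 °C, 5% CO2. Viability was read by CellTiter-Glo luminescence and normalized to DMSO (100%) and 9.2 uM bortezomib (0%).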
# [8] = High-throughput drug toxicity screening in the BPDCN cell line Cal-1 (AID 1224825); details: Cal-1 BPDCN cell viability, qHTS; at 45.8 µM (top of the series) unless noted
# Procedure, shortened: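 CellTiter-Glo luminescence after 48 h compound exposure; percent activity scaled with DMSO as 100% and bortezomib (9.2 uM final) as 0%. Cal-1 cells seeded at 500/well in RPMI, 10% FBS, no phenol red.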
# [9] = qHTS assay for measurement of the activity of small molecule inhibitors on Zika virus induced Caspase-3 activity in human iPSC derived neural progenitor cells (hNPCs) (AID 1224857; active = well fitted curve in the direction sought with a large enough effect; an effect the other way counts as inactive or inconclusive; also: nearly all actives have a fitted effect of over 65% in size; also: potency is read from the fitted curve at half-maximal effect)
# Procedure, shortened: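 Caspase-3/7 induction by a 6-hour ZIKV infection was quantified with a luminescent Caspase-Glo 3/7 reagent incubated 30 minutes at room temperature. Compounds were preincubated with hNPCs for 1 hour; inhibition was calculated against uninfected and infected control wells.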
# [10] = qHTS assay for measurement of the activity of small molecule inhibitors on Zika virus induced Caspase-3 activity in human astrocytoma cells (AID 1224859; active = well fitted curve in the direction sought with a large enough effect; an effect the other way counts as inactive or inconclusive; also: potency is read from the fitted curve at half-maximal effect)
# Procedure, shortened: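 In SNB-19 cells plated at 250 cells/well and grown 16-20 h, compounds were applied 1 h before ZIKV (2 FFU/cell). Six hours later caspase-3/7 luminescence was recorded.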
# [11] = qHTS profiling for inhibitors of Plasmodium falciparum (3D7) proliferation (AID 743322);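 also: infected erythrocytes exposed to compound for 72 h before lysis; 100% = DMSO vehicle wells and 0% = 0.29 µM artemisinin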; details: P. falciparum 3D7 proliferation; at 28.7 µM (top of the series)
# Procedure, shortened: as §1
SMILES,"activity, percent of control [1] [%]","remaining proliferation (% of control), lower = more inhibition [2] [%]","parasite growth, % of DMSO control [3]","parasite growth remaining, % of DMSO control (lower = more inhibition) [4]","parasite growth, % of control (lower = inhibition) [5]","growth, % of control [6]","cell viability, % of control (lower = more cytotoxic) [7]",viability (% of control) [8],Potency [9],Potency [10],remaining parasite growth % (stronger effect = lower value) [11] [%]
COC(=O)c1ccc2c(C(=Nc3ccc(N(C)C(=O)CN4CCN(C)CC4)cc3)c3ccccc3)c(O)[nH]c2c1,0.784,0.135,6.36%,6.24%,13.4%,5.35%,213%,71.4%,inactive,inactive,
Cn1c(=O)n(-c2ccc(C(C)(C)C#N)cc2)c2c3cc(-c4cnc5ccccc5c4)ccc3ncc21,10.2,1.06,5.06%,7.73%,6.52%,2.31%,8.42%,11.9%,inactive,inactive,
Cc1ccc(C(=O)Nc2cccc(C(F)(F)F)c2)cc1-c1ccc2nc(NCCN3CCOCC3)ncc2c1,0.812,,6.03%,7.55%,22.9%,8.15%,11.1%,5.9%,inactive,inactive,
c1cc(-c2cnn3cc(-c4ccc(OCCN5CCCCC5)cc4)cnc23)ccn1,13.9,12,4.66%,6.66%,10.1%,4.45%,2.64%,3.8%,inactive,inactive,
C[C@@]12O[C@@H](C[C@]1(O)CO)n1c3ccccc3c3c4c(c5c6ccccc6n2c5c31)CNC4=O,0.326,,6.66%,6.07%,28.1%,9.72%,9.33%,5.8%,inactive,inactive,-0.0626
Cn1cncc1[C@@](N)(c1ccc(Cl)cc1)c1ccc2c(c1)c(-c1cccc(Cl)c1)cc(=O)n2C,5.8,1.12,6.1%,,20.3%,5%,3.19%,2.26%,inactive,inactive,-0.555
O=C(c1ccc(Nc2nccc(-c3cc4ccccc4s3)n2)cc1)N1CCC(N2CCCC2)CC1,-0.895,-1.21,4.58%,6.27%,18.7%,4.99%,11.5%,3.16%,inactive,inactive,
CCCCN1CCC(CNC(=O)c2c3n(c4ccccc24)CCCO3)CC1,,,25.9%,,,,110%,9.06%,inactive,inactive,
COc1c(N2C[C@@H]3CCCN[C@H]3C2)c(F)cc2c(=O)c(C(=O)O)cn(C3CC3)c12,,,53.9% and 70.8%,76.4%,31.4% and 104%,,73.3%,71.9%,inactive,inactive,
COc1ccc2c(OCc3nnc4ccc(-c5ccccc5)nn34)ccnc2c1,,,53.1%,97.5%,67%,59.2%,170%,105%,inactive,inactive,
C=C1C(=CC=C2CCC[C@]3(C)[C@@H]([C@H](C)C=C[C@H](C)C(C)C)CC[C@@H]23)C[C@@H](O)C[C@@H]1O,102,92.2,6.24%,7.23%,7.88%,9.22%,104%,5.8%,inactive,inactive,88.6
CCC[C@H](NC(=O)C(C#N)=Cc1cccc(Br)n1)c1ccccc1,23.2,14.8,11.6%,6.9%,17.5%,4.55%,15.9%,4.33%,inactive,inactive,26.8
CN1CCN(c2ccc3nc(-c4c(N)c5c(F)cccc5[nH]c4=O)[nH]c3c2)CC1,-0.739,-3.26,3.66%,6.04%,7.17%,2.91%,9.8%,3.34%,inactive,inactive,-2.13
Nc1ccn([C@@H]2O[C@H](CO)[C@H](O)C2(F)F)c(=O)n1,,,19.5%,10.3%,8.03%,42.2%,144%,11.1%,inactive,inactive,
CC(C)c1cc(-c2n[nH]c(=O)n2-c2ccc3c(ccn3C)c2)c(O)cc1O,,,5.55%,8.22%,8.97%,1.94%,4.99%,10.7%,inactive,inactive,
CCCCOc1c(C(=O)c2c(F)cc(C)cc2F)cnc2n[nH]cc12,,,71.2%,98.1%,43.3%,92.5%,8.67%,26.5%,inactive,inactive,
COc1cccc(-c2ccc(NC(=O)C3=C(C(=O)O)CCC3)c(F)c2)c1,,,64.2%,90.8%,53%,78.8%,19%,4.11%,2.64 µM (active),2.35 µM (active),
CN(C1CCc2c(c3ccccc3n2CC(=O)O)C1)S(=O)(=O)c1ccc(F)cc1 (configuration not stated),,,15.9%,93.1%,19%,19.9%,243%,39.5%,inactive,inactive,
OCCCNc1cc(-c2ccnc(Nc3cccc(Cl)c3)n2)ccn1,,,5.7%,10.1%,19.1%,6.21%,4.08%,2.53%,inactive,inactive,
CN(C)c1nc(Cc2ccc(NC(=O)c3ccc4ccccc4c3)cc2)nc(Cl)c1CC(=O)O,,,59.8%,87.6%,42.6%,85.9%,90.6%,113%,inactive,inactive,
CCC1=C[C@@H]2CN(C1)Cc1c([nH]c3ccccc13)[C@@](C(=O)OC)(c1cc3c(cc1OC)N(C)[C@@H]1[C@@](O)(C(=O)OC)[C@H](OC(C)=O)[C@]4(CC)C=CCN5CC[C@]31[C@@H]54)C2,,,5.09%,7.41%,20.6%,8.82%,28.9%,14.5%,inactive,inactive,
CC(=O)Nc1nc(C)c(-c2ccc(Cl)c(S(=O)(=O)NCCO)c2)s1,,,4.79%,7.49%,10%,2.77%,17.8%,18.7%,inactive,inactive,
COc1cc(C(=O)N2CCC(N3CCN(C)CC3)CC2)ccc1Nc1ncc2c(n1)N(C)c1ccccc1C(=O)N2C,,,5.57%,7.18%,19.7%,5.31%,2.17%,3.29%,inactive,inactive,
Cn1c(CNc2ccc(C(=N)N)cc2)nc2cc(C(=O)N(CCC(=O)O)c3ccccn3)ccc21,,,98.6% [at 9.64 µM],91.9% [at 9.64 µM],86.3% [at 9.64 µM],87.7% [at 9.64 µM],125% [at 23.2 µM],105% [at 23.2 µM],inactive,inactive,
CCS(=O)(=O)c1cccc(-c2cc(C(=O)NC3CCN(C)CC3)c(C)c3[nH]c4ncc(C)cc4c23)c1,,,5.84%,9.76%,15.1%,7.05%,7.25%,2.47%,inactive,inactive,
C=CC(=O)Nc1cccc(Oc2nc(Nc3ccc(N4CCN(C)CC4)cc3)ncc2Cl)c1,,,8.39%,16.8%,34.6%,5.58%,8.16%,2.81%,inactive,inactive,
COc1cc(C)c(Sc2cnc(NC(=O)c3ccc(CNC(C)C(C)C)cc3)s2)cc1C(=O)N1CCN(C(C)=O)CC1 (configuration not stated),,,16.2%,16%,18.9%,4.37%,140%,6.82%,inactive,inactive,
Cc1ccc2nc(NC(=O)CSc3nc4c(c(=O)n3-c3ccccc3)SCC4)sc2c1,,,29.9%,82.9%,72.4%,42.3%,120%,15.8%,inactive,inactive,
